# High-throughput results from PubChem BioAssay.
# Only some compounds are listed: those with a hit (about 1.6% of all), similar ones and a draw of the others.
# KCNQ2 pot: potentiators of rat KCNQ2 potassium channel; O88943; CHO-K1 KCNQ2, FluxOR thallium flux fluorescence; hits give high values; AID 2239; B-score at 10 µM; hit rate 0.54% among 310,000;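 active = fluorescence ratio B-score at least 3 SD of library B-scores, with initial fluorescence B-score within 3 of them, cut at about 5.3 in these data; same plate scores as AID 2156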;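 also: B-score of peak minus minimum over baseline fluorescence ratio after K+ and Tl+ stimulus; positive B-score means potentiation of KCNQ2 with more thallium influx and brighter signal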
# KCNQ2 inh: blocks the rat KCNQ2 potassium channel; O88943; CHO-K1 KCNQ2, FluxOR thallium flux, 20 min; hits give low values; B-score at 10 µM; hit rate 1.1% among 310,000;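 active = fluorescence ratio B-score at most minus 3 library SDs, with starting brightness B-score within 2 library SDs, cut at about -5.5 in these data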
# Hits are given with their value; i = inactive; nt = no result shown.
SMILES,KCNQ2 pot,KCNQ2 inh
O=C(CSc1nc2ncccc2[nH]1)c1ccc2c(c1)OCO2,nt,i
C=CCn1c(SCc2c(C)noc2C)nc2sc3c(c2c1=O)CCCCC3,i,-6.5
Cc1ccc(Cl)cc1N1CCN(C(=S)NCCc2ccccc2)CC1,i,-5.8
CC(=O)N1CCc2cc(S(=O)(=O)CCC(=O)Nc3ccc(Cl)cc3F)ccc21,i,i
O=C(/C=C/c1ccc(F)cc1)N1CCN(c2ccccn2)CC1,i,i
C/C(=N/NC(=O)CNC(=O)Cc1ccccc1)c1ccc(Cl)cc1,i,i
COc1cccc(CN(Cc2ccco2)C(c2ccc(F)cc2)c2nnnn2C(C)(C)C)c1 (stereo not drawn),i,-6.1
COc1cc(OC)c(C(=O)N2CCN(c3ccccn3)CC2)cc1OC,nt,i
O=C(/C=C/c1cccs1)c1cc(Br)ccc1OC(=O)N1CCOCC1,i,-6.8
O=C(NCc1cccnc1)/C(=C/c1ccc(-c2ccc(Cl)cc2)o1)S(=O)(=O)c1ccccc1,i,-6.2
CC(C)CCN1CCN(Cc2cccc(C(F)(F)F)c2)CC1CCO (stereo not drawn),nt,i
CN(C)S(=O)(=O)c1cccc(C(=O)Nc2ccccc2N2CCCCC2)c1,nt,i
COc1cc(C)c(NC(=O)C(=S)NCCc2ccccc2)cc1C,nt,i
Cn1ncc(Cl)c1C(=O)NC1CCCC1,nt,i
O=C(c1ccc([N+](=O)[O-])c(CS(=O)(=O)c2ccc(Cl)cc2)c1)N1CCCC1,nt,i
Cc1ccc(NCc2nnc(SCC(=O)c3ccccc3)n2Cc2ccco2)c(C)c1,i,-7.8
COC(=O)N/N=C/c1cc(Br)ccc1O,nt,i
NC(=O)c1ccsc1NC(=O)COC(=O)C1CC2CCCC(C1)C2=O (stereo not drawn),nt,i
COc1ccccc1-c1nc2cc(Cl)ccc2c(=O)n1O,nt,i
COc1ccc(OC)c(/C=C/c2ccc3cccc(O)c3n2)c1,i,i
Cc1cc(C)nc(N2CCN(C(=O)CCC(=O)Nc3nnc(C(C)C)s3)CC2)n1,i,i
CC1CCN(c2ccccc2NC(=O)c2cc([N+](=O)[O-])ccc2N2CCOCC2)CC1,i,-5.67
O=C(Nc1ccccc1[N+](=O)[O-])c1cccc(N2C(=O)CCC2=O)c1,i,i
O=[N+]([O-])c1cnc(Nc2ccccc2)nc1Nc1ccccc1,nt,i
CCOc1c(C)cnc2c1c(=O)n(Cc1ccc(Cl)cc1)c(=O)n2C,i,-5.9
SMILES,KCNQ2 pot,KCNQ2 inh
OCCC1CN(Cc2cnc(-c3cccc4ccccc34)nc2)CCN1C1CCCCC1 (stereo not drawn),i,i
Cc1cccc(C(=O)Nc2ccc(C(=O)/C=C/c3ccncc3)cc2)c1,i,-6.02
Cc1ccc(C)c(C(=O)OCC(=O)Nc2ccc(N3CCOCC3)cc2)c1,i,i
O=C(Nc1ccc(F)cc1)NC1CCCCCCC1,i,i
O=C(NCc1ccco1)c1ccc(Cn2c(=O)c3ccccc3n(Cc3ccc(Cl)cc3)c2=O)cc1,i,-6.53
O=C(O)c1cc(N/N=C/C(Cl)=C/c2ccccc2)ccc1Cl,5.3,i
O=C(NCC(c1ccco1)N1CCCC1)c1ccc(S(=O)(=O)Nc2ccccc2F)cc1 (stereo not drawn),i,i
CCc1c(C)nn(C(=O)/C(C#N)=C\N(C)C)c1C,i,i
CCOC(=O)C1(CC2CC2)CCN(C(=O)c2cccnc2C)CC1,i,-6.4
COc1ccc2nc(/N=C/c3c(C)[nH]n(-c4ccc(C)cc4)c3=O)sc2c1,21.1,i
CCc1ccc(-c2cc(C(=O)NCc3ccccn3)c3ccccc3n2)cc1,nt,i
Cc1ccccc1NS(=O)(=O)c1ccc(C(=O)NCC(c2ccco2)N2CCCCC2)cc1 (stereo not drawn),i,-6.7
O=C(COc1ccccc1)NCC(c1ccco1)N1CCN(c2ccc(F)cc2)CC1 (stereo not drawn),nt,i
Cc1cc(C)c(NC(=O)CNC(=O)COC(=O)C2=COCCO2)c(C)c1,i,i
COc1ccc(OCCN(C)Cc2ccccc2)cc1,nt,i
CC(C)[C@H](NC(N)=O)C(=O)Nc1cccc(S(=O)(=O)N2CCOCC2)c1,nt,i
O=C(NCc1ccc(Cl)cc1)c1ccccc1CCc1ccccc1,i,i
CCc1ccc2c(c1)C1(NN=C(c3cccc4ccccc34)S1)C(=O)N2 (stereo not drawn),i,-14.4
CCCCn1c(N)c(N(CC)C(=O)c2ccc(C#N)cc2)c(=O)[nH]c1=O,nt,i
Cc1ccsc1C(=O)N1CCCC(N2CCN(c3cccc(Cl)c3)CC2)C1 (stereo not drawn),i,-7.1
Cc1ccccc1OCC(=O)Nc1ccc(C(=O)Nc2ccccc2C(=O)O)cc1,nt,i
S=c1[nH]nc(Cn2cnc3ccccc32)n1-c1ccccc1,i,i
NC(=O)N/N=C/c1ccccc1OCC(=O)NCc1ccccc1,i,i
CSCCC(NC(=O)c1ccccc1Cl)C(=O)N1CCN(C(c2ccccc2)c2ccccc2)CC1 (stereo not drawn),i,-7.16
Cc1cc(OCC(=O)NCC(c2cccs2)N2CCOCC2)ccc1C(C)C (stereo not drawn),nt,i
CC(C)CN1CCC(=O)N([C@H](CSc2ccccc2)Cc2ccccc2)CC1,i,-5.7
N#Cc1c(/N=C/c2cccs2)sc2c1CCCCC2,i,-6.1
